# Data published in the supplement of paper PMC8728848.
# The entries come from a sample that favours the strongest signals as a whole.
# B1: Siglec-7-SA-PE-180 (Homo sapiens), Q9Y286 (protein)
# chain: MLLLLLLPLLWGRERVEGQKSNRKDYSLTMQSSVTVQEGMCVHVRCSFSYPVDSQTDSDPVHGYWFRAGNDISWKAPVATNNPAWAVQEETRDRFHLLGDPQTKNCTLSIRDARMSDAGRYFFRMEKGNIKWNYKYDQLSVNVTALTHRPNILIPGTLESGCFQNLTCSVPWACEQGTPPMISWMGTSVSPLHPSTTRSSVLTLIPQPQHHGTSLTCQVTLPGAGVTTNRTIQLNVSYPPQNLTVTVFQGEGTASTALGNSSSLSVLEGQSLRLVCAVDSNPPARLSWTWRSLTLYPSQPSNPLVLELQVHLGDEGEFTCRAQNSLGSQHVSLNLSLQQEYTGKMRPVSGVLLGAVGGAGATALVFLSFCVIFIVVRSCRKKSARPAADVGDIGMKDANTIRGSASQGNLTESWADDNPRHHGLAAHSSGEEREIQYAPLSFHKGEPQDLSGQEATNNEYSEIKIPK
# Experiments:
# Assay in all cases: glycan array binding signal (z-score within array); higher = stronger binding
# Conditions in all cases: glycan notation: IUPAC condensed, linker removed
# [1] = molecular target: Neu5Ac(a2-6)Gal(b1-4)GlcNAc(b1-2)Man(a1-3)[Gal(b1-4)GlcNAc(b1-2)Man(a1-6)]Man(b1-4)GlcNAc(b1-4)GlcNAc
# How it was run: (§1)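 Negative Z-scores can be read as non-binding. The Z-score is calculated within each array and then averaged across arrays of one protein sequence at different concentrations or buffers and across linkers. Arrays, 3228 in all, were curated from the Consortium for Functional Glycomics database and kept only where the protein sequence was available.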
# [2] = molecular target: Neu5Ac(a2-6)Gal(b1-4)GlcNAc(b1-3)Gal(b1-4)GlcNAc(b1-3)GalNAc
# How it was run: as §1
# [3] = molecular target: Neu5Ac(a2-6)GalNAc(b1-4)GlcNAc6S
# How it was run: as §1
# Neu5Ac(a2-8)Neu5Ac = molecular target: Neu5Ac(a2-8)Neu5Ac
# How it was run: as §1
# [4] = molecular target: Neu5Ac(a2-8)Neu5Ac(a2-3)[Gal(b1-3)GalNAc(b1-4)]Gal(b1-4)Glc
# How it was run: as §1
# [5] = molecular target: Neu5Gc(a2-3)Gal(b1-3)GlcNAc
# How it was run: as §1
# Neu5Gc(a2-6)GalNAc = molecular target: Neu5Gc(a2-6)GalNAc
# How it was run: as §1
# [6] = molecular target: Neu5Gc(b2-6)Gal(b1-4)GlcNAc
# How it was run: as §1
binder,measurement,setting,value
B1,glycan array binding signal (z-score),[1],-0.303
same,glycan array binding signal (z-score),[2],-0.587
same,glycan array binding signal (z-score),[3],0.866
same,glycan array binding signal (z-score),Neu5Ac(a2-8)Neu5Ac,2.11
same,glycan array binding signal (z-score),[4],-0.067
same,glycan array binding signal (z-score),[5],-0.155
same,glycan array binding signal (z-score),Neu5Gc(a2-6)GalNAc,2.26
same,glycan array binding signal (z-score),[6],-0.05
